Measurements as given in article PMC13494018.
Unmarked numbers belong to inactive results. The rule behind the calls is not given here.

B1: design_610_f34cc193-997c-4684-af32-2a8002718429_1084_dldesign_0_cycle1_af2pred (protein)
chain: SAAQQAKQKALELFEQAAKLAAKYDPKAAEKFNKAKEALQAGDLGGALKYATEGVNILAKNASQEAADEVRAIATQGLISYAQAQILA
B2: design_488_244881a1-ba0c-4c08-ad9c-1f64cf93580a_1769_dldesign_0_cycle1_af2pred (protein)
chain: GEEAKKLKEKADELFAKAKAVLEDPTATKEELTEAAIYASEAAVLYLKAAGLASPEEREEYLKKAVEASKIAIELAAKA
B3: design_610_f34cc193-997c-4684-af32-2a8002718429_661_dldesign_0_cycle1_af2pred (protein)
chain: AKAQAEAQLAQGQKLLEQAKKNLASGKNAVAALSNARGAYVLFQGAAYIAAKTDPELAKKAKEAAKQAEELAKQAQAAIAAA
B4: design_610_f34cc193-997c-4684-af32-2a8002718429_285_dldesign_0_cycle1_af2pred (protein)
chain: LAAEVAAAEAAAAAAAAAAKALGATATAAALRAMAEDAARSTPEEAAAARDFAEAMLTVLTARLAAAKAAAA
B5: design_488_244881a1-ba0c-4c08-ad9c-1f64cf93580a_1793_dldesign_0_cycle1_af2pred (protein)
chain: EAEELLARARAVEERGAELAAAAEALASVPGAASLKAHVAQALRAAQQAREAVADPEEATRLLRAAEASLRNAELVLEGMKIQAA
B6: design_488_244881a1-ba0c-4c08-ad9c-1f64cf93580a_2417_dldesign_0_cycle1_af2pred (protein)
chain: SAALEAAKQAYDDAAKAAEEAAKDPAVAETAAAAKKSLKAFADEMTAFIKASTDEADKQAAADTLKLYAKNITNQLKAAAAAA
B7: design_610_f34cc193-997c-4684-af32-2a8002718429_112_dldesign_0_cycle1_af2pred (protein)
chain: MEEVKEEVIKVIEEAAAKAKKAIEADPSTAWAHASAAYATASKAIIANAPKLSPEEMTEVGEVFLKNMKELTEHAKAVAAA
B8: design_488_244881a1-ba0c-4c08-ad9c-1f64cf93580a_1807_dldesign_0_cycle1_af2pred (protein)
chain: AEEEESRRRAEGAKAFLDQILAAAQASASNPAALAALAASAEANAKSVAAAASPEYAKEVRDYAAKVVAQINALAA
B9: design_610_f34cc193-997c-4684-af32-2a8002718429_532_dldesign_0_cycle1_af2pred (protein)
chain: MPQAEQAAQAAAKSGESLMKLAESIWSSTPEYRKAHKESILGALEVARDLYEYAAKQGGEEYKKKAEEAKAKYKEVKETL
B10: design_610_f34cc193-997c-4684-af32-2a8002718429_742_dldesign_0_cycle1_af2pred (protein)
chain: MERAEKLIEKVKEIASLPKSKEEEQEELALKVAEEAAKLTPEEQQKVIQAMLEYAEKSGSTALLRGANRIFAA
B11: design_488_244881a1-ba0c-4c08-ad9c-1f64cf93580a_1644_dldesign_0_cycle1_af2pred (protein)
chain: KEAVVREAGEALEELLRYASRIDPAEGARLVAEASRILRQAVLGDEEEAEEARERVERLREEARERAEAA
B12: design_488_244881a1-ba0c-4c08-ad9c-1f64cf93580a_2397_dldesign_0_cycle1_af2pred (protein)
chain: AVAAAEQRVKEAAAKVAKALADEPFDVIYAAIMKEGEKIGKETGLEKQIKAEAVKEAQAAFVARAKAQIAAA
B13: design_610_f34cc193-997c-4684-af32-2a8002718429_1045_dldesign_0_cycle1_af2pred (protein)
chain: MTPGELGELALEALRLAAEAARLAAEDPRFAPAAAAFRAAFIEIARGGDPEEALRLYEEGLRLYEAALAAWRAA
B14: design_488_244881a1-ba0c-4c08-ad9c-1f64cf93580a_2213_dldesign_0_cycle1_af2pred (protein)
chain: AEAQAALIAAKGYYYLAQSYYTHVANNPSLPAEEKKQAAKNAKEAAEKAEEYAKKAGPEAQPYAEKAKKYAEETKKLAEEYA
B15: design_488_244881a1-ba0c-4c08-ad9c-1f64cf93580a_2145_dldesign_0_cycle1_af2pred (protein)
chain: MKEEEVEKKIEEAAKIAGITMRVLKKLLPDDPFLATQLAMKVAVELGKKVGELAGSEEVEKRAYEAAIEAMMKAAV
B16: design_488_244881a1-ba0c-4c08-ad9c-1f64cf93580a_2479_dldesign_0_cycle1_af2pred (protein)
chain: SEEYIKEAEKLLKEAKEVAAVAKASGDPVALRGAAAFADAVKQVALAKAKKASEEVAKKLEEIAKEAEKLAKELRAAAAA
B17: design_488_244881a1-ba0c-4c08-ad9c-1f64cf93580a_1684_dldesign_0_cycle1_af2pred (protein)
chain: AAATAQAKADAAKAKAAVESGQDTSALATGHLLRAYSLDPAVADATLAELKALAAGRGTAVATQAIANFAAGVA
B18: design_488_244881a1-ba0c-4c08-ad9c-1f64cf93580a_2073_dldesign_0_cycle1_af2pred (protein)
chain: GSMEELKERAKRIFEEANRVLARASRVATANPAALPLASRAIAEAVRAQELANEALKTDPETGKELLERAEEELREARRYLEEAEAA
B19: design_610_f34cc193-997c-4684-af32-2a8002718429_895_dldesign_0_cycle1_af2pred (protein)
chain: SSAEALARRTAEAMVRLAERRIREAAEEGLEKARETAEKWARFAEEALPPEVGAETAKRIREAAERIVRRKEEE
B20: design_610_f34cc193-997c-4684-af32-2a8002718429_921_dldesign_0_cycle1_af2pred (protein)
chain: AEAVAVAAMLGLLRNAADHPESAEKLAEIARDMALATGVPAEKVKEVFEEGARYAREKGNEEAAKIIEEKGEEAVKAAKAA
B21: design_488_244881a1-ba0c-4c08-ad9c-1f64cf93580a_1954_dldesign_0_cycle1_af2pred (protein)
chain: AAAQEVAQTAAIMDAALIAAKQSPELLKEMMDVAVAHTKASADPAATLAVLKEKAAKIAEEGTPEAAKIAKAAVAEAA
B22: design_610_f34cc193-997c-4684-af32-2a8002718429_136_dldesign_0_cycle1_af2pred (protein)
chain: SLNGTAGAGIVELLKALAEAQKWKALDPEFFGAAAKEIAAETAAAAQAAVAGDYEAAIAEVKAGKAVAEKAKKHAAEIA
B23: design_610_f34cc193-997c-4684-af32-2a8002718429_113_dldesign_0_cycle1_af2pred (protein)
chain: AAAAAAAAEKAAAVAAIKEIAEAAKAHAATVGFRALAASAATVVRLAEQGLWTPEGVKKALEVLKAIYEAELAALKAAAA
B24: design_610_f34cc193-997c-4684-af32-2a8002718429_954_dldesign_0_cycle1_af2pred (protein)
chain: MEEAKEKAEEAKKEAKEAIEKLRKVAEKAKAHPDGAEIQRRVDIAVAAVKGLLKNAEASPNPEDSLKIYEVAKELAEAERERVEAILK
B25: design_488_244881a1-ba0c-4c08-ad9c-1f64cf93580a_2450_dldesign_0_cycle1_af2pred (protein)
chain: AEERERLTEKARLALEAAESLVAEAERTSPERAAALARSALRFAAEAERYAKEAGDEEIAARAREVRARAEAIL
B26: design_610_f34cc193-997c-4684-af32-2a8002718429_938_dldesign_0_cycle1_af2pred (protein)
chain: SPQAELDAFLGETLETSREISAILEKNRDKVPEEVRNKISDLLNKALSYASKAALGVDPEGAAKAKKYLEEAKKLTEEAVKLA
B27: design_610_f34cc193-997c-4684-af32-2a8002718429_692_dldesign_0_cycle1_af2pred (protein)
chain: SAARAAAAAAVHAKVYAVLEKQAEEALKKAAEVAKKLGDEKFYKEAKKEAEEAKKLAKESPGEGLKAITELKQKVKEAAKKAEA
B28: design_610_f34cc193-997c-4684-af32-2a8002718429_743_dldesign_0_cycle1_af2pred (protein)
chain: EEEEKKKKAKEYVEKAKKLAEQAAKSTVEQAHQYLGQAVELAAKVHELGVLPEEANKVLAQASANALALA
B29: design_610_f34cc193-997c-4684-af32-2a8002718429_868_dldesign_0_cycle1_af2pred (protein)
chain: DALAKAQKQAKATAEEAKKKAEEAKAAGNSAAAQMYENGAKVAEEGAKGDLKTVKAAIERGKTLIKAGDAIAAA
B30: design_610_f34cc193-997c-4684-af32-2a8002718429_291_dldesign_0_cycle1_af2pred (protein)
chain: AEERAKELAEELKELLAKAVADPSKAGEYLGRALELLAELQALAAEHPEVAPYAEEAHRALGAGNKALLAAIAA
B31: design_610_f34cc193-997c-4684-af32-2a8002718429_328_dldesign_0_cycle1_af2pred (protein)
chain: MEAAKAAVEAARAEADALLAAAEASPDPGEATALAVDALRTVSAARREIEATYGPEAGALADAVLAEVRARVAALNRRLIA
B32: design_610_f34cc193-997c-4684-af32-2a8002718429_1156_dldesign_0_cycle1_af2pred (protein)
chain: NPLVKQAEKNYKKAKEMAELGLASTDPLAIRSYAAFGDSLYNNAAELLKKAGKEEEAKKVEAEGEEKKAALLAKAKAAA
B33: design_610_f34cc193-997c-4684-af32-2a8002718429_824_dldesign_0_cycle1_af2pred (protein)
chain: DALVAEARRLLQEAARLLGTGSAAYIAGDKAAAVAAFKEAIGLAKKALELAKAAGDEALAASAQGLIELAEGLLAAAEA
B34: design_488_244881a1-ba0c-4c08-ad9c-1f64cf93580a_2117_dldesign_0_cycle1_af2pred (protein)
chain: AAEEFAKKEAEKAAEVAKTGTPEEAKKAATKLAKKVADAFGVGEALRMLAIAMKMVADDPAKVAAMRAAAAEVQRAAL
B35: design_488_244881a1-ba0c-4c08-ad9c-1f64cf93580a_1486_dldesign_0_cycle1_af2pred (protein)
chain: SAAGQLALDTAKTFMQQAKELAKQDPQLALAALQSAKLAADGAIADPATAAQGKALKAEVKAQEAAVKAAAAAAA
B36: design_610_f34cc193-997c-4684-af32-2a8002718429_489_dldesign_0_cycle1_af2pred (protein)
chain: EKEKKIKELLEKGLEKMKKAAELTGDPGMQTYLKMAENNVKTNSPKDAAKINAELAKIAAGHAASLDPEAAKLVEEAYKLFKEAAKL
B37: design_488_244881a1-ba0c-4c08-ad9c-1f64cf93580a_2241_dldesign_0_cycle1_af2pred (protein)
chain: GAALLAQAQALMKAANATAAAGDTATAAAAWADAAKKLAELAKEAAKEDPAYAATIQAMADMSKYIAEQAKA
B38: design_488_244881a1-ba0c-4c08-ad9c-1f64cf93580a_1921_dldesign_0_cycle1_af2pred (protein)
chain: DKATLAAQAQAVVNATKIAVEAAEKAIKEGDKEAAKKAAEGLKQMVEVAEAMAKQLEAAGADQAVIDAVKEAAEAAKKAAEKAEKFA

Target: CD276, Q5ZPR3
Sequence (Q5ZPR3 whole entry): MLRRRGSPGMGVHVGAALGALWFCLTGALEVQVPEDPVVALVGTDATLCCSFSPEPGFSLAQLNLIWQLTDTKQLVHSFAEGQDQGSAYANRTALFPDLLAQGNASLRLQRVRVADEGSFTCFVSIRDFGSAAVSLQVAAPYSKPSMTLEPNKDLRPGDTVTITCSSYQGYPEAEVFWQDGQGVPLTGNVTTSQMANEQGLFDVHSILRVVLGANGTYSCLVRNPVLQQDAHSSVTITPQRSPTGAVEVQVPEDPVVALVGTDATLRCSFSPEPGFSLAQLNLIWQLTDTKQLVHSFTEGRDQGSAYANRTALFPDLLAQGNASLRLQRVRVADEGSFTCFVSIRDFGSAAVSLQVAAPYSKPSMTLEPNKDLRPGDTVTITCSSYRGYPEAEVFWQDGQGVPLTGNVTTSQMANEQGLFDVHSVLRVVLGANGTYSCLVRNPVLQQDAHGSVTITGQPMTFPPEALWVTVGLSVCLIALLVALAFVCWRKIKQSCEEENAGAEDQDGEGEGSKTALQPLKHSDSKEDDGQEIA

Binder	binding in a display sort
B1	not found
B2	not found
B3	not found
B4	not found
B5	not found
B6	not found
B7	not found
B8	not found
B9	not found
B10	not found
B11	not found
B12	not found
B13	not found
B14	not found
B15	not found
B16	not found
B17	not found
B18	not found
B19	not found

Binder	binding in a display sort
B20	not found
B21	not found
B22	not found
B23	not found
B24	not found
B25	binds (active)
B26	not found
B27	not found
B28	not found
B29	not found
B30	not found
B31	not found
B32	not found
B33	not found
B34	not found
B35	not found
B36	not found
B37	not found
B38	not found
